# Screening data (PubChem)
# Hits are enriched below; roughly 3.3% of the tested compounds scored in any of these assays.
# Sm TGR block: S. mansoni TGR enzyme inhibition. Potency, µM (titrated, usually from 114 µM), for inactives: at the highest dose activity change, negative = inhibition, actives largely listed as inhibitors. AID 485364. Q962Y6. 360,000 compounds, 3% hits. purified TGR, DTNB reduction, TNB absorbance 405 nm; note: % is set by controls: 0 for no effect and ±100 for the full control effect; nearly all actives have a fitted effect of over 60% in size
#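 First, TGR (20 nM dispensed) and NADPH were mixed with compound. Second, a 15 min room-temperature incubation followed. Third, further NADPH and then DTNB were added to start the reaction. Finally, TNB absorbance was monitored kinetically.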
# TbPYK inhibitor: inhibitors of Trypanosoma brucei pyruvate kinase. TbPYK enzyme, Kinase-Glo Plus ATP luminescence, 45 min. Potency, µM (titrated, usually from 76.8 µM), for the others: at the highest dose activity, negative = inhibition, usual class: inhibitors. AID 624173. 410,000 compounds, 0.12% hits; note: % is set by controls: 0 for no effect and ±100 for the full control effect; nearly all actives have a fitted effect of over 50% in size
#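 TbPYK + substrate in 50 mM TEA pH 7.2, 100 mM KCl, 10 mM MgCl2, 0.05% BSA, 0.01% Tween-20; cpd pinned; ADP 130 uM final; 45 min RT; Kinase-Glo Plus 10 min; luminescence endpoint.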
# AmpC inh detg: AmpC beta-lactamase inhibition with detergent present; P00811; AmpC hydrolysis of nitrocefin, absorbance 480 nm, 0.01% Triton; Potency, µM (doses to about 114 µM), for the others: at the top dose activity change, negative = inhibition, most hits filed as inhibitors; 370,000 compounds, 0.041% hits;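 note: 0% = no-compound wells and -100% = no-enzyme wells; nearly all actives have a fitted effect of over 25% in size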
# Target sequence (P00811 whole entry, looked up): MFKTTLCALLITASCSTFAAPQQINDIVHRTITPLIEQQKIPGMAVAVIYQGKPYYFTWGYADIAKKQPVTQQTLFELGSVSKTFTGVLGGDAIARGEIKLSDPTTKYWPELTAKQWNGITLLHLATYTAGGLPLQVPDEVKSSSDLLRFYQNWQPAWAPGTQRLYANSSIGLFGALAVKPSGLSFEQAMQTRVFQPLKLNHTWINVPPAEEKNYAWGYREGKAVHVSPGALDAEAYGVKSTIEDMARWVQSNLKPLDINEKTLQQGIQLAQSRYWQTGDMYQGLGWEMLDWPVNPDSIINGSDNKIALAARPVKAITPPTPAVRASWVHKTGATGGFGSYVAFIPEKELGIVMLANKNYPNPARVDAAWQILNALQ
#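 20 mM phosphate pH 7.0 + 0.01% (detergent screen) or 0.0001% Triton X-100; 5.3 nM AmpC reagent; cpd preinc 15 min RT; nitrocefin (800 uM stock) to start; A480 q20 s × 4 min; Activity was normalised to no-enzyme and no-compound control wells.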
# SARS PLpro yeast: SARS-CoV PLP inhibition in yeast; 330,000 compounds, 0.19% hits; Potency, µM (top dose mostly 32.9 µM), for the others: at the highest dose activity, positive = growth rescue, most hits filed as activators; S. cerevisiae expressing SARS-CoV PLpro, growth rescue; calls by dose curve; note: 0% is about no effect; nearly all actives have a fitted effect of over 55% in size
# RE007 growth inh: less growth of the S. pombe RE007 Vpr strain; S. pombe RE007 Vpr strain, BacTiter-Glo ATP luminescence, 24 h; Potency, µM (top dose mostly 92.2 µM), for inactives: top-dose activity change, negative = less growth, usual class: inhibitors; 360,000 compounds, 0.21% hits; AID 651644; active = well fitted falling curve with a large enough effect; inconclusive = small, poorly fitted or top-dose-only effect; inactive = no such curve, though single readings can be large or run the other way; note: % is set by controls: 0 for no effect and ±100 for the full control effect; nearly all actives have a fitted effect of over 50% in size
#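 Fission yeast RE007 carrying one integrated HIV-1 vpr copy, seeded at OD 0.01 in PMG+AL medium with 23 nL pinned compound. Grown 24 h at 30 degrees; viability read by BacTiter-Glo luminescence after 5 min.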
# AmpC no deterg: inhibitors of E. coli AmpC beta-lactamase without detergent. AmpC nitrocefin hydrolysis, absorbance 480 nm, 0.0001% Triton. Potency, µM (highest dose often 57.1 µM), for inactives: at the top dose activity change, negative = inhibition, most hits filed as inhibitors. 330,000 compounds, 0.52% hits;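 note: plate controls were no compound for no effect and no enzyme for full effect; nearly all actives have a fitted effect of over 20% in size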
#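 20 mM phosphate pH 7.0 + 0.01% (detergent screen) or 0.0001% Triton X-100; 5.3 nM AmpC reagent; cpd preinc 15 min RT; nitrocefin (800 uM stock) to start; A480 q20 s × 4 min; Activity was normalised to no-enzyme and no-compound control wells.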
# * = called active by the depositor; ? = inconclusive; . = no result shown; [ ] = remark or other dose. Unless noted, calls come from the whole dose curve; as a rule, active = well fitted curve in the direction sought with a large enough effect; inconclusive = small, poorly fitted or top-dose-only effect, or another doubt; inactive = no such curve, though single readings can be large; an effect the other way counts as inactive or inconclusive. Potency is the fitted concentration of half-maximal effect.
SMILES,Sm TGR block,TbPYK inhibitor,AmpC inh detg,SARS PLpro yeast,RE007 growth inh,AmpC no deterg
CC(C)(C)C(=O)n1nc(-c2ccccc2)oc1=O,32µM*,3%,-9%,-19%,-1%,-1%
NNC(=O)CSc1c(-c2cccs2)[nH]c2ccccc12,-24%,-6%,?,6%,-20%,14µM*
Fc1ccc2[nH]c(-c3cccs3)cc2c1,-10%,0%,-7%,.,.,.
O=C(O)CC1C(=O)NCCN1C/C=C/c1ccccc1 (stereo not given),40µM*,4%,?,3%,6%,-2%
O=C1/C(=C/c2cccnc2)SC(=S)N1Nc1ccccc1,2µM*,2%,10%,-5%,12%,-10%
Nc1nnc(SCC(=O)c2ccco2)s1,-10%,-4%,-6%,0%,0%,-19%
COc1ccc(OC)c(-n2c(-c3cccc(S(=O)(=O)N(C)C)c3)n[nH]c2=S)c1,6%,-29%,-1%,0%,7%,-16%
CCCCCC(=O)N1CCN(CCN=CC2=C(O)CC(c3ccc(OC)cc3)CC2=O)CC1 (stereo not given),50µM*,-8%,4%,0%,-13%,30%
CCCCCC(O)CCc1n[nH]c(=S)n1-c1ccccc1 (stereo not given),6%,4.5µM*,-15%,0%,0%,-24%
NC(=O)C1CCN(C2CC(=O)N(c3ccc(F)c(Cl)c3)C2=O)CC1 (stereo not given),25µM*,1%,?,-40%,10µM*,-11%
CCC(C)NC(=O)CN1C(=O)c2cccc3cccc1c23 (stereo not given),5%,-21%,-6%,4%,1%,-2%
Cc1ccc(C(=O)OC2OC(=O)C(Cl)=C2N2CCOCC2)cc1 (stereo not given),5%,-8%,11µM*,-3%,10%,-49%
CCOC(=O)N1CCC(NC(=O)c2ccc(CO)c(C(=O)NC3CCN(C(=O)OCC)CC3)c2)CC1,?,1%,?,-1%,-2%,13%
COc1ccc(S(=O)(=O)NCC(c2ccco2)S(=O)(=O)c2cccs2)cc1F (stereo not given),0.1µM*,-4%,-2%,.,.,.
O=[N+]([O-])c1ccccc1/C=N/N1CCN(c2ccncc2S(=O)(=O)N2CCCCC2)CC1,0%,-17%,-6%,-58%,4%,66%
Cc1ccc(C(=O)ONc2ccc(N=O)cc2)cc1,-7%,?,-13%,-12%,5.6µM*,-22%
N#CC1(C#N)COC23CCCCC2C1(C#N)C(=N)O3 (stereo not given),56µM*,4%,?,15%,-13%,-23%
COc1ccc(S(=O)(=O)NCC(c2ccco2)S(=O)(=O)c2cccs2)cc1C (stereo not given),0.1µM*,-4%,3%,.,.,.
O=C(CSc1ccccc1Cl)c1ccco1,45µM*,-15%,-17%,-5%,?,-29%
O=C(c1ccco1)N1CCN(CCCCN2C(=O)c3ccccc3C2=O)CC1,-12%,0%,2%,2%,4%,53%
CN(C)c1ccc(/C=C2\C(=O)NC(=O)N(CCc3ccc(F)cc3)C2=O)cc1,4µM*,-12%,-11%,0%,9%,-45%
COc1ccc(Cl)cc1NC(=O)N1CCC(CN2CCCCCC2)CC1,-34%,-4%,9%,.,.,.
N#Cc1c(NC(=O)/C=C/C(=O)O)sc2c1CCN(Cc1ccccc1)C2,25µM*,-1%,-1%,-2%,3%,2%
COc1ccc(S(=O)(=O)N2Cc3ccccc3CC2C(=O)Nc2ccc(O)cc2)cc1OC (stereo not given),-7%,1%,?,2%,4%,0.71µM*
C/C=C\C=C/C(=O)Nc1cccc(C2=NOC3(C2)C[C@@H](C(N)=O)N(C(=O)COc2ccc(Cl)cc2)C3)c1 (stereo not given in full),3.2µM*,-18%,-3%,3%,-12%,114%
SMILES,Sm TGR block,TbPYK inhibitor,AmpC inh detg,SARS PLpro yeast,RE007 growth inh,AmpC no deterg
CCc1ccc(-c2nn(CC(=O)NC3CCCCC3)c3c2cnc2ccc(F)cc23)cc1,-10%,0%,-5%,.,.,.
Cc1ccc2cc(CN(C(=O)c3ccco3)c3ccccc3)c(=O)[nH]c2c1,32µM*,2%,?,-12%,0%,-17%
Nc1ccc2c(c1)C(=O)C(=O)c1ccccc1-2,-13%,?,13%,-44%,25µM*,-22%
COC(=O)c1c(NC(=O)CSc2nnc(-c3ccco3)n2Cc2ccccc2)sc(C)c1C,8%,-8%,?,14%,1%,-2%
O=C(COC(=O)c1cc(S(=O)(=O)N2CCc3ccccc3C2)ccc1Cl)NCc1ccco1,18µM*,?,?,11%,11%,-40%
Oc1ccc(COCc2ccc(F)cc2)c2cccnc12,35µM*,.,?,1%,.,-39%
S=C(NCc1ccc(Cl)cc1)Nc1ccncc1,35µM*,-6%,0%,2%,3%,-39%
COc1ccc(OC)c(CCNC(=O)c2nc(-c3ccc(Cl)cc3)n3c2CCCCC3)c1,1%,13%,12%,.,.,.
CCc1ccc(-c2nc(CS(=O)CC(=O)NCc3ccco3)c(C)o2)cc1 (stereo not given),40µM*,2%,-13%,-4%,5%,35%
CCc1ccccc1NC(=O)Cn1c(=O)ccc2cc(S(=O)(=O)N3CCC(C)CC3)ccc21,2%,-13%,9%,.,.,.
S=c1[nH]nc(-c2ccc(Cl)cc2)n1/N=C/C=C/c1ccco1,40µM*,?,-6%,-2%,-1%,16µM*
NC(=O)c1ccsc1NC(=O)c1nc(-c2ccccc2)n(-c2ccccc2)n1,-5%,0%,-8%,0%,-2%,4µM*
Cc1cccc(Nc2ncc(NC(=O)c3cccc(F)c3)c(Nc3cccc(C)c3)n2)c1,2%,-1%,22%,.,.,.
Cc1ccccc1NS(=O)(=O)c1cc(C(=O)NCCC2=CCCCC2)ccc1C,-1%,7%,?,0%,-3%,10µM*
COc1ccc(NC(=O)CCc2nnc3n(C)c(=O)c4sccc4n23)cc1Cl,5%,-1%,8%,.,.,.
O=C(Nc1nncs1)c1cc(-c2ccco2)nc2ccccc12,.,-1%,.,6%,3%,-22%
O=C(c1nn2c(C(F)(F)F)cc(-c3ccco3)nc2c1Br)N1CCCc2ccccc21,35µM*,6%,?,-11%,11%,-4%
O=C(N=Nc1c(O)[nH]c2ccccc12)c1cccs1,-2%,0%,3%,-6%,-12%,-26%
O=C(CSc1nc2ccccc2c(=O)n1Cc1ccco1)NCc1ccco1,40µM*,-1%,-8%,3%,-17%,-46%
